# Source: PubChem BioAssay
# Rows were chosen to be rich in hits. Some 3.6% of all compounds tested hit in one or more screens of this group.
# GDH-TPI counter = GDH-TPI coupled enzyme inhibition counter-screen. actives 1.2% (n = 360,000). AID 588335. inhibition, % at 4.8 µM. GDH-TPI coupled enzyme counterscreen, NADH absorbance; in the data active = inhibition above about 30%;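 also: 0% = DMSO wells and 100% = wells lacking the enzyme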
# Mtb bLac sens = beta-lactam sensitization of Mtb H37Rv; actives 0.27% (n = 330,000); M. tuberculosis H37Rv growth with meropenem, percent inhibition; inhibition, % at 25 µM; call rule not given here;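 also: growth measured after seven days incubation then overnight dye step; 0% = bacteria only wells and 100% = bacteria with antibiotic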
# VHR inh abs = inhibitors of human VHR1 phosphatase (DUSP3); P51452; recombinant VHR phosphatase, pNPP absorbance; inhibition, % at 13.3 µM; actives 0.52% (n = 290,000); AID 1654; in the data active = inhibition above about 50%
# Mtb hypoxia rep = Mtb hypoxia fluorescent reporter inhibition. M. tuberculosis hypoxia-regulated fluorescent reporter, fluorescence. fluorescence inhibition, % (concentration not given with the values). actives 0.1% (n = 300,000). AID 1159583; in the data active = fluorescence inhibition mostly above about 23%, no sharp cut-off; inactive = mostly below about 17%
# FBA Mtb inh = inhibits M. tuberculosis FBA enzyme; P9WQA3; purified M. tuberculosis FBA, fluorescence read-out; inhibition, % at 1 µM; actives 2.3% (n = 360,000); in the data active = inhibition above about 27%;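 also: 0% = vehicle and 100% = reference inhibitor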
# Target sequence (P9WQA3 whole entry, looked up): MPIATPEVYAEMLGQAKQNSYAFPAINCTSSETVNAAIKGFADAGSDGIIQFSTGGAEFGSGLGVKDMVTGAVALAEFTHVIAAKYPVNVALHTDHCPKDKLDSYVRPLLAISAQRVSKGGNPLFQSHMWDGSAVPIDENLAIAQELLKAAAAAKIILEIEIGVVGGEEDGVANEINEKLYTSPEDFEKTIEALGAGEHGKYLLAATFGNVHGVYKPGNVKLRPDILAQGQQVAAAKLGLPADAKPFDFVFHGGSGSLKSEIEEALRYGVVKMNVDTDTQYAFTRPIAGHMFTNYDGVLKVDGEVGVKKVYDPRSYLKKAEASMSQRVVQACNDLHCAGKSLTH
# Numbers without * were called inactive; · = no result given; + = active, no number.
SMILES,GDH-TPI counter,Mtb bLac sens,VHR inh abs,Mtb hypoxia rep,FBA Mtb inh
O=C(c1ccc2nc[nH]c2c1)N1CCN(c2cccc(Cl)c2)CC1,-0.3,2.8,9.6,13.9,-3.0
CC(=O)c1c(COC(=O)c2ccncc2)nc2ccccc2[n+]1[O-],13.4,-13.0,8.4,·,-0.8
COC(=O)c1cc(Cl)ccc1NCC(N)c1ccccc1 (configuration not stated),·,·,·,·,114.7*
CCC(CC)COC(=O)C1=C(C)NC(=O)NC1c1ccc(N(C)C)cc1 (configuration not stated),-2.2,1.1,9.4,9.5,183.8*
CCOC(=O)c1sc(=S)n(C)c1NC(=O)c1ccc(OC)cc1,36.5*,95.0,-7.2,21.1,-0.4
O=C(Nc1ccc2c(c1)OCCO2)N1CCN(Cc2ccccc2)CC1,31.7*,-3.3,23.8,10.0,0.7
CCN1C(=O)/C(=c2\o/c(=C3\C=Cc4ccccc4N3CC)c(=O)n2CC)SC1=S,16.7,·,22.3,·,0.7
N#Cc1nc(-c2ccc(OCc3ccccc3)cc2)oc1NCc1ccco1,19.8,-4.5,36.1,11.6,6.9
Cc1cc(C)nc(N/N=C/C=C/c2ccccc2)n1,34.2*,9.9,-5.4,·,-2.5
CC(=NNC(=O)c1ccc(C(C)(C)C)cc1)c1cccnc1,·,·,·,4.1,·
CN1/C(=C/C(=O)c2cccs2)Sc2ccccc21,-10.3,38.1,38.8,·,1.1
CCOC(=O)c1sc2nc(CC(C)C)c3c(c2c1N)CCC3,7.8,2.3,-4.8,·,14.5
O=C(c1cc(-c2ccccc2Cl)nc2ccccc12)N1CCC1,-8.6,0.6,·,1.1,-3.0
CCCC(=O)Nc1cc(-c2nc3ncccc3o2)ccc1Cl,5.1,-4.2,21.9,12.2,5.9
Cc1cc(=O)[nH]c(N/N=C/c2ccc(Br)s2)n1,41.9*,85.2,-7.2,·,-3.5
CC(=O)Nc1ccc(/C=N/NC(=O)c2cc3cc(C)ccc3nc2C)cc1,37.5*,-3.4,24.0,·,-0.3
Cc1ccc(NC(=O)CC2S/C(=N/N=C/c3c[nH]c4ccccc34)NC2=O)cc1 (configuration not stated),38.6*,2.0,8.4,·,-2.0
N#C/C(=C\c1ccc(Cl)cc1)c1nc2ncccc2[nH]1,39.0*,5.7,17.3,·,21.8
O=[N+]([O-])c1cc(-c2ccc(C=Nn3cnnc3)o2)cc([N+](=O)[O-])c1,·,·,·,43.3*,·
CCn1c(CNC(=O)c2cccc(C)c2)nnc1SCC(=O)NC1=NCCS1,-1.9,-6.6,52.0*,3.2,-0.2
CN1CC2C3C(=O)N(C)C(=O)C3[C@](C)(C1=O)N2C(=O)c1ccc(C(C)(C)C)cc1 (some centres not stated),·,·,·,13.2,·
CCCCC(=O)Nc1ccc(C(=O)NNC(=S)NC(=O)c2ccccc2[N+](=O)[O-])cc1,37.5*,-0.1,-23.3,-9.9,-0.5
CCOc1ccc(N(Cc2cc3ccc(C)cc3[nH]c2=O)C(=O)COC)cc1,8.6,-6.8,25.2,·,-3.2
NNC(=O)c1ccccc1OCCOc1ccccc1,7.2,10.0,54.8*,·,0.2
N#Cc1nc(-c2ccco2)oc1N1CCN(Cc2ccccc2)CC1,12.8,-4.3,8.5,6.8,5.8
SMILES,GDH-TPI counter,Mtb bLac sens,VHR inh abs,Mtb hypoxia rep,FBA Mtb inh
CC(/C=N/n1c(-c2n[nH]c3c2CCC3)n[nH]c1=S)=C\c1ccco1,44.8*,-1.0,21.3,·,0.9
CN(CC1CCCN(CCc2ccc(F)cc2)C1)C(=O)CCC(F)(F)F (configuration not stated),11.4,-8.5,23.4,-2.4,-0.5
CCOc1cc(/C=N/N=C2/NC(=O)C(CC(=O)O)S2)ccc1OCc1ccccc1Cl (configuration not stated),39.7*,1.8,-9.1,·,-0.4
O=C(Nc1ccc2c(c1)OCO2)N1CCN(c2ccc(F)cc2)CC1,11.0,4.3,57.4*,-1.2,2.8
S=c1[nH]nc(-c2ccccc2)n1/N=C/C=C/c1ccco1,32.6*,0.8,7.8,·,-2.4
COC(=O)c1cc(C)nc2c1C(=O)C(=O)C=C2N1CCOCC1,13.4,-5.2,53.6*,-3.1,-5.2
Cc1cccc(-c2nc3cc(NC(=O)C4CCCO4)ccc3o2)c1 (configuration not stated),-4.1,-7.2,-3.9,4.3,114.2*
NC(CO)c1cn(C(CCC(=O)O)C(=O)N2CCNCC2)nn1 (configuration not stated),·,·,·,9.6,·
Cc1ccc(CSC2=Nc3ccccc3C3=NC(=O)CN23)cc1,6.4,7.6,13.6,12.0,6.2
COc1ccccc1-c1cc(C(=O)N/N=C/C=C/c2ccccc2[N+](=O)[O-])c2ccccc2n1,31.3*,87.3,-6.1,·,0.5
